The values below come from the supplement of paper PMC6522484.

The structures appear in SMILES notation. ± gives the standard deviation of the averaged measurements.

In assay [1] the test system is DLD1. Put plainly: cell viability (CellTiter-Glo) relative to plate median (fraction of plate median); higher = more viable cells. Conditions: 5 µM; treatment time 24 h; reporter: 7TFP. In a few lines:
(§1)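 Stable lentiviral TCF/Wnt firefly luciferase reporters (7TFP or TCF4/Wnt) were present in the colorectal cancer cell lines used. These cells received library compounds at a final 5 µM for 24 h, and parallel plates were read for firefly luciferase or CellTiterGlo luminescence. Each well was normalised to the plate median, and the value reported is the mean of two independent replicates.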
In general terms: ATP-based viability assays read luminescence as a measure of living cells.

Assay [2] has as its system HCT116. Described as above. As to conditions: 5 µM; treatment time 24 h; reporter: TCF4/Wnt. In a few lines:
as §1

Assay [3] concerns SW480. Described as above. Conditions: 5 µM; treatment time 24 h; reporter: 7TFP. In a few lines: as §1
In assay [4] the test system is DLD1. Put plainly: TCF/Wnt firefly luciferase reporter signal relative to plate median (fraction of plate median); higher = higher Wnt reporter signal. Conditions: 5 µM; treatment time 24 h; reporter: 7TFP. In a few lines:
as §1
In general terms: In a reporter assay the amount or activity of a reporter protein is the signal.

The test system of assay [5] is SW480. The assay is described as above. Conditions: 5 µM; treatment time 24 h; reporter: 7TFP. A digest of the protocol:
as §1

For `CC1(C)C=CC(=O)[C@@]2(C)C1CC(=O)[C@]1(C)C2CC[C@@]2(C)[C@H](c3ccoc3)OC(=O)C3OC321` (stereo not given in full), the cell viability turned out to be 1 ± 0.012 in assay [1], 0.71 ± 0.61 in assay [2] and 0.998 ± 0.018 in assay [3]. For the same compound, the “TCF/Wnt firefly luciferase reporter signal” value stood at 0.99 ± 0.029 in assay [4] and 0.854 ± 0.13 in assay [5].

As for `CN1CCc2cccc3c2[C@H]1Cc1ccc(O)c(O)c1-3`, the cell viability in assay [1] turned out to be 0.957 ± 0.06; in assay [2], 1.04 ± 0.088; in assay [3], 0.992 ± 0.025. The results for the “TCF/Wnt firefly luciferase reporter signal” value in assay [4] and in assay [5] were 1.1 ± 0.057 and 0.978 ± 0.088, respectively.

Turning to `C=C[C@@](C)(O)CCC1C(=C)CCC2[C@@](C)(CO)CCC[C@]12C` (stereo not given in full), the figures for the cell viability in assay [1], in assay [2] and in assay [3] were 1.005 ± 0.0071, 1.14 ± 0.16 and 1.1 ± 0.021, respectively. The “TCF/Wnt firefly luciferase reporter signal” value in assay [4] amounted to 0.967 ± 0.017; in assay [5], 1.01 ± 0.067.

As for `CN1CCN(C2=Nc3cc(Cl)ccc3Nc3ccccc32)CC1`, the cell viability in assay [1] was determined as 1.12 ± 0.071; in assay [2] it was 1.05 ± 0.1; in assay [3] it was 1.005 ± 0.0071. Besides, the figures for the “TCF/Wnt firefly luciferase reporter signal” value in assay [4] and in assay [5] were 0.916 ± 0.058 and 0.97 ± 0.043, respectively.

Turning to `CC(=O)OCC(=O)[C@@]1(O)[C@H](C)C[C@H]2[C@@H]3CCC4=CC(=O)C=C[C@]4(C)[C@@]3(F)[C@@H](O)C[C@@]21C`, the values for the cell viability in assay [1], in assay [2] and in assay [3] were 1.06 ± 0.085, 0.952 ± 0.054 and 1.02 ± 0.088, respectively. Further, the “TCF/Wnt firefly luciferase reporter signal” value in assay [4] was found to be 0.958 ± 0.037; in assay [5], 0.969 ± 0.044.

With `CC1CC(OC(=O)C(O)c2ccccc2)CC(C)(C)N1C` (stereo not given), the cell viability in assay [1] came to 1 ± 0.011; in assay [2] it was 1.05 ± 0.021; in assay [3], 1.02. Also, the “TCF/Wnt firefly luciferase reporter signal” value turned out to be 1.05 ± 0.028 in assay [4] and 1.18 ± 0.057 in assay [5].

With `CC1(C)S[C@@H]2[C@H](NC(=O)C(C(=O)O)c3ccccc3)C(=O)N2[C@H]1C(=O)O` (stereo not given in full), the cell viability worked out at 0.912 ± 0.073 in assay [1], 0.9345 ± 0.0064 in assay [2] and 0.9405 ± 0.005 in assay [3]. Further, the “TCF/Wnt firefly luciferase reporter signal” value in assay [4] stood at 0.999 ± 0.13; in assay [5] it was 1.05 ± 0.021.

In the case of `COc1ccc(CCN(C)CCCC(C#N)(c2ccc(OC)c(OC)c2)C(C)C)cc1OC` (stereo not given), the cell viability amounted to 1.04 ± 0.12 in assay [1], 0.971 ± 0.07 in assay [2] and 1.02 ± 0.014 in assay [3]. Besides, the “TCF/Wnt firefly luciferase reporter signal” value in assay [4] came out at 1.01 ± 0.12; in assay [5], 1.03 ± 0.11.

In the case of `COc1ccc(-c2cc(=O)c3c(O)c(OC)c(OC)c(OC)c3o2)cc1OC`, the cell viability in assay [1] is 1.07 ± 0.085; in assay [2] it was 1.19 ± 0.11; in assay [3], 1.15 ± 0.18. Further, the “TCF/Wnt firefly luciferase reporter signal” value was found to be 0.964 ± 0.065 in assay [4] and 0.967 ± 0.2 in assay [5].

In the case of `CCCCCCCCCCCC[C@@H](C(=O)O)[C@H](C)C(=O)O`, the cell viability in assay [1] came out at 1.005 ± 0.0071; in assay [2], 1.08 ± 0.25; in assay [3], 1 ± 0.028. Also, the figures for the “TCF/Wnt firefly luciferase reporter signal” value in assay [4] and in assay [5] were 0.944 ± 0.11 and 1.03, respectively.

For the compound `CCC(C)C(N)=O` (stereo not given) [2-Methylbutyramide], the cell viability in assay [1] was 1.06 ± 0.028; in assay [2] it was 1.05 ± 0.021; in assay [3], 1.01 ± 0.018. Further, the “TCF/Wnt firefly luciferase reporter signal” value in assay [4] was 1.16 ± 0.071; in assay [5], 1.045 ± 0.0071.

With `CC(=O)O[C@@H]1C[C@H]2C(C)(C)[C@H](O)C[C@H](O)[C@]2(C)[C@H]2CC[C@@]3(C)[C@H](c4ccoc4)OC(=O)[C@H]4O[C@]43[C@@]21C`, the figures for the cell viability in assay [1], in assay [2] and in assay [3] were 0.9065 ± 0.005, 0.942 ± 0.012 and 0.977 ± 0.0014, respectively. The “TCF/Wnt firefly luciferase reporter signal” value in assay [4] was 1 ± 0.11; in assay [5], 0.892 ± 0.033.

Turning to `NNC(=O)c1ccncc1`, the results for the cell viability in assay [1], in assay [2] and in assay [3] were 0.952 ± 0.018, 0.959 ± 0.049 and 0.984 ± 0.051, respectively. In addition, the “TCF/Wnt firefly luciferase reporter signal” value stood at 0.8925 ± 0.00071 in assay [4] and 1.03 ± 0.028 in assay [5].

For `CN(C)CCOC(=O)COc1ccc(Cl)cc1`, the cell viability in assay [1] was 0.979 ± 0.0085; in assay [2] it was 0.991 ± 0.083; in assay [3], 0.956 ± 0.052. In addition, the “TCF/Wnt firefly luciferase reporter signal” value in assay [4] was 1.21 ± 0.14; in assay [5], 1.14 ± 0.05.

Turning to `CC(=O)O[C@H]1CC[C@]2(C)C(C[C@@H](OC(C)=O)[C@]3(C)C4=CC(=O)O[C@H](c5ccoc5)[C@@]4(C)CCC23)C1(C)C` (stereo partly drawn) [3-DEOXO-3beta-ACETOXYDEOXYDIHYDROGEDUNIN], the cell viability in assay [1] amounted to 1 ± 0.057; in assay [2], 1.14 ± 0.19; in assay [3], 0.982 ± 0.04. Moreover, the “TCF/Wnt firefly luciferase reporter signal” value in assay [4] is 1.05 ± 0.021; in assay [5], 0.864 ± 0.09.

Take `Oc1ncnc2[nH]ncc12`: the cell viability in assay [1] came to 0.939 ± 0.063; in assay [2], 1.05 ± 0.12; in assay [3] it was 1.07 ± 0.057. Also, the “TCF/Wnt firefly luciferase reporter signal” value in assay [4] was determined as 1.03; in assay [5], 0.961 ± 0.11.

Regarding `CC1=Nc2ccc(Cl)cc2S(=O)(=O)N1`, the cell viability in assay [1] came to 0.946 ± 0.016; in assay [2] it was 1.06 ± 0.12; in assay [3], 0.975 ± 0.05. Also, the figures for the “TCF/Wnt firefly luciferase reporter signal” value in assay [4] and in assay [5] were 1.135 ± 0.0071 and 0.86 ± 0.14, respectively.

On to `C[C@@H]1CC[C@@]23CCC4(C)[C@@](C=CC5[C@@]6(C)CCC(=O)C(C)(C)C6CC[C@]54C)(OC2=O)C3[C@H]1C` (stereo not given in full), for which the results for the cell viability in assay [1], in assay [2] and in assay [3] were 0.982 ± 0.04, 0.991 ± 0.15 and 0.956 ± 0.018, respectively. Further, the “TCF/Wnt firefly luciferase reporter signal” value in assay [4] stood at 0.836 ± 0.09; in assay [5], 0.921 ± 0.017.

As to `CCCCOc1cc(C(=O)NCCN(CC)CC)c2ccccc2n1`, the cell viability in assay [1] worked out at 0.973 ± 0.011; in assay [2], 0.926 ± 0.1; in assay [3], 0.984. Moreover, the figures for the “TCF/Wnt firefly luciferase reporter signal” value in assay [4] and in assay [5] were 0.831 ± 0.05 and 0.964 ± 0.045, respectively.

Take `NC/C=C/C(=O)O`: the values for the cell viability in assay [1], in assay [2] and in assay [3] were 1.03 ± 0.088, 1.01 ± 0.095 and 1 ± 0.068, respectively. In addition, the “TCF/Wnt firefly luciferase reporter signal” value is 0.965 ± 0.079 in assay [4] and 1 ± 0.11 in assay [5].

`CC(=O)Oc1ccc(O)cc1`: the cell viability stood at 1.03 ± 0.021 in assay [1], 1.08 ± 0.035 in assay [2] and 1.04 ± 0.014 in assay [3]. Further, the “TCF/Wnt firefly luciferase reporter signal” value in assay [4] is 1.07 ± 0.042; in assay [5], 1.035 ± 0.0071.

For the compound `C/N=C(/NC#N)NCCSCc1csc(NC(=N)N)n1`, the cell viability in assay [1] was found to be 1 ± 0.068; in assay [2], 0.975 ± 0.078; in assay [3], 1.01 ± 0.014. The “TCF/Wnt firefly luciferase reporter signal” value in assay [4] came to 1.12 ± 0.021; in assay [5], 1.11 ± 0.064.

For `COC[C@H]1O[C@@H](OC2OC[C@@H]3O[C@]4(O[C@H]3[C@H]2OC(=O)C(C)C)O[C@H](C)[C@@](O)(C(C)=O)[C@@H]2OCO[C@H]24)[C@@H](OC)[C@@H](O)[C@@H]1O[C@@H]1O[C@H](C)[C@H](OC)[C@H](O[C@H]2C[C@@]3(C)OC4(C[C@@H](O)[C@H](O[C@H]5C[C@@H](O)[C@H](OC(=O)c6c(C)c(Cl)c(O)c(Cl)c6OC)[C@@H](C)O5)[C@@H](C)O4)O[C@@H]3[C@@H](C)O2)[C@H]1O` (stereo not given in full) [Avilamycin A], the cell viability turned out to be 0.977 ± 0.033 in assay [1], 1.02 ± 0.042 in assay [2] and 0.991 ± 0.042 in assay [3]. The “TCF/Wnt firefly luciferase reporter signal” value in assay [4] worked out at 1.03 ± 0.028; in assay [5] it was 1.03 ± 0.078.

With `COc1cc(C(=O)N2CCOCC2)cc(OC)c1OC`, the cell viability in assay [1] was found to be 1.08 ± 0.11; in assay [2] it was 1.03 ± 0.079; in assay [3] it was 1.06 ± 0.028. The “TCF/Wnt firefly luciferase reporter signal” value stood at 1.04 ± 0.24 in assay [4] and 1.08 ± 0.035 in assay [5].

In the case of `Cc1cc(-c2ncc(CC(=O)Nc3ccc(-c4cnccn4)cn3)cc2C)ccn1`, the cell viability was determined as 0.974 ± 0.052 in assay [1], 0.975 ± 0.032 in assay [2] and 0.914 ± 0.0028 in assay [3]. Besides, the “TCF/Wnt firefly luciferase reporter signal” value in assay [4] amounted to 0.921 ± 0.042; in assay [5] it was 0.847 ± 0.21.

On to `Cc1ccnc(NS(=O)(=O)c2ccc(N)cc2)n1`, for which the figures for the cell viability in assay [1], in assay [2] and in assay [3] were 0.968 ± 0.059, 0.974 ± 0.052 and 0.953 ± 0.04, respectively. Besides, the “TCF/Wnt firefly luciferase reporter signal” value in assay [4] came out at 0.924 ± 0.019; in assay [5], 0.929 ± 0.1.

`CC1(C)CC2C1CC[C@]1(C)CCC3C(C(=O)O)CC(=O)O[C@@]32C1` (stereo not given in full) [3-HYDROXY-4-(SUCCIN-2-YL)-CARYOLANE delta-LACTONE]: the cell viability in assay [1] came to 1.01 ± 0.088; in assay [2], 0.9705 ± 0.00071; in assay [3] it was 0.962 ± 0.035. The “TCF/Wnt firefly luciferase reporter signal” value in assay [4] was 1.07 ± 0.085; in assay [5] it was 0.986 ± 0.021.
